Assay outcomes deposited in PubChem by National Center for Advancing Translational Sciences (NCATS).
CHX counter – counter-screen hit for Shiga toxin inhibitors, cycloheximide; cell reporter, cycloheximide protein synthesis inhibition counterscreen; max response, %; 300,000 tested, 12% active; AID 2314; in the data active means max response mostly above about 13%, no sharp cut-off; inactive means mostly below about 14%; further: read at 38.3 µM for the half of the compounds with a filed dose; 0% is about no effect
Shiga inhibitor – Shiga toxin inhibition | Vero cells, Shiga toxin protein synthesis inhibition reporter | inhibition, % at 38.7 µM | 290,000 tested, 9.2% active; in the data active means inhibition mostly above about 28%, no sharp cut-off; inactive means mostly below about 43%; further: 0% is about no effect
FBPA Giardia inh – blocks Giardia fructose-bisphosphate aldolase activity; 290,000 tested, 0.71% active; AID 2451; Potency, µM (titrated, usually from 59.6 µM), without a hit: at the top dose activity, negative = inhibition, actives largely listed as inhibitors; purified Giardia FBPA; A8B2U2; further: potency means the concentration at half of the fitted maximal effect; on the % scale 0 is the no-effect control and ±100 the full control effect; nearly all actives have a fitted effect of over 55% in size
Target sequence (A8B2U2 whole entry, looked up): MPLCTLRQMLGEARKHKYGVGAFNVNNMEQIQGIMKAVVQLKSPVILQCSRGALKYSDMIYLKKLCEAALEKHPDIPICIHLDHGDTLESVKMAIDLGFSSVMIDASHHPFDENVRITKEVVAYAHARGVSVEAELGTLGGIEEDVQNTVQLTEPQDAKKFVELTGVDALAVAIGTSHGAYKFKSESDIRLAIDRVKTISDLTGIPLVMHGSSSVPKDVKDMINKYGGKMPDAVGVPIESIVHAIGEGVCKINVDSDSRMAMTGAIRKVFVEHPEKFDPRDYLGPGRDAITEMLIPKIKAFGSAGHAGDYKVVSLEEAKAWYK
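40 nM FBPA preincubated 10 min at RT with compound (up to 57.5 uM final), then substrate plus GAPDH/TPI/NAD/arsenate coupling and diaphorase/resazurin added. Fluorescence read after 20 min at RT, 525/598 nm.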
LmPK inhibitor – inhibitors of Leishmania mexicana pyruvate kinase; Q27686; purified LmPK, Kinase-Glo ATP luminescence, 1 h; Potency, µM (doses to about 57.5 µM), without a hit: at the highest dose activity change, negative = inhibition, most hits filed as inhibitors; 290,000 tested, 0.37% active; further: potency means the concentration at half of the fitted maximal effect; on the % scale 0 is the no-effect control and ±100 the full control effect
Target sequence (Q27686 whole entry, looked up): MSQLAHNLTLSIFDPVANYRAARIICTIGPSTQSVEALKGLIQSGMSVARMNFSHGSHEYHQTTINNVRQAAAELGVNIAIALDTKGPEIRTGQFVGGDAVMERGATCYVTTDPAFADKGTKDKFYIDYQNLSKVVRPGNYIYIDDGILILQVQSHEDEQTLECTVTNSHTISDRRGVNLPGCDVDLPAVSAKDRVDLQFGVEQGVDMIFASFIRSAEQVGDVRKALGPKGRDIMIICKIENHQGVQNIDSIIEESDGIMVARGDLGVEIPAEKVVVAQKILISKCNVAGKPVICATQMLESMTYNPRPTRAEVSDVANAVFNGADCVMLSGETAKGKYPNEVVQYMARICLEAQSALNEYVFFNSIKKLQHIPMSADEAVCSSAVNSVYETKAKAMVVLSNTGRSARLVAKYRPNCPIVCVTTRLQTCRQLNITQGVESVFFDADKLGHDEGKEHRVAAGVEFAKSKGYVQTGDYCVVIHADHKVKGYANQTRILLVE
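qHTS format; LmPK 0.1 nM; substrates PEP 0.5 mM and ADP 0.1 mM. One-hour room-temperature incubation, then coupled luciferase luminescence; 0.5 nM enzyme wells mark activation.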
TbPYK inhibitor – inhibitors of Trypanosoma brucei pyruvate kinase | AID 624173 | Potency, µM (doses to about 76.8 µM), for inactives: at the top dose activity, negative = inhibition, usual class: inhibitors | Q57TT1 | TbPYK enzyme, Kinase-Glo Plus ATP luminescence, 45 min | 410,000 tested, 0.12% active; further: potency means the concentration at half of the fitted maximal effect; on the % scale 0 is the no-effect control and ±100 the full control effect; nearly all actives have a fitted effect of over 50% in size
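Assay buffer: 50 mM TEA pH 7.2, 100 mM KCl, 10 mM MgCl2, 0.05% BSA, 0.01% Tween-20. Pyruvate kinase from T. brucei plus substrate met compound, then ADP (130 uM final). Luminescence was read post 45 min RT.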
RE007 growth inh – less growth of the S. pombe RE007 Vpr strain; AID 651644; 360,000 tested, 0.21% active; S. pombe RE007 Vpr strain, BacTiter-Glo ATP luminescence, 24 h; Potency, µM (doses to about 92.2 µM), inactives show at the top dose activity change, negative = less growth, usual class: inhibitors; active means well fitted falling curve with a large enough effect; inconclusive means small, poorly fitted or top-dose-only effect; inactive means no such curve, though single readings can be large or run the other way; further: potency means the concentration at half of the fitted maximal effect; on the % scale 0 is the no-effect control and ±100 the full control effect; nearly all actives have a fitted effect of over 50% in size
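Fission yeast RE007 carrying one integrated HIV-1 vpr copy, seeded at OD 0.01 in PMG+AL medium with 23 nL pinned compound. Grown 24 h at 30 degrees; viability read by BacTiter-Glo luminescence after 5 min.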
The depositor's hits bear a star; i = inactive; ? = inconclusive; . = no result shown; [ ] = dose if it differs, or a comment. This is one part of a sample in which hits are shown more often than they occur. Unless noted, the call rests on the fitted dose curve; in most records, active means well fitted curve in the direction sought with a large enough effect; inconclusive means small, poorly fitted or top-dose-only effect, or another doubt; inactive means no such curve, though single readings can be large; an effect the other way counts as inactive or inconclusive.

SMILES	CHX counter	Shiga inhibitor	FBPA Giardia inh	LmPK inhibitor	TbPYK inhibitor	RE007 growth inh
Cc1ccc2nc(-c3ccc(NC(=O)CCN4C(=O)c5ccccc5C4=O)cc3)sc2c1	55.5*	78.9*	-4.1%	1.1%	-16.0%	-11.5%
Cn1c(SCc2ccccn2)nnc1-c1cnccn1	37.7*	57.1*	-7.9%	-4.9%	6.1%	-17.9%
Cc1ccc(NC(=O)c2ccc3snnc3c2)cc1C	37.1*	74.2*	-2.4%	-1.5%	2.2%	4.8%
CCOc1ccc2nc(NC(=O)C3CCCO3)sc2c1 (stereo unspecified)	0.9	23.6	-1.9%	2.1%	-3.5%	-10.9%
CC(C)(C)c1ccc(C(=O)NNC(=O)c2cccc(Br)c2)cc1	15.8*	26.8	-9.9%	-0.5%	-5.1%	16.9%
CC(=O)c1ccc(NC(=O)C(C)Sc2ccccn2)cc1 (stereo unspecified)	34.4*	77.5*	-1.0%	1.8%	6.0%	-4.4%
O=C(CCCN1C(=O)CCC1=O)Nc1ccc2c(c1)OCO2	11.3	52.8*	1.6%	0.1%	-4.7%	1.6%
COc1ccc(-c2nc3c(Br)c(N)c(Br)cc3o2)cc1	9.5	19.1	?	22.4µM*	-2.5%	-9.3%
COc1ccc(OC)c(Nc2cc(C)nc3ccccc23)c1	-1.2	5.0	0.8%	3.2%	-9.5%	7.7%
c1ccc(Cn2cc(CSc3ccccc3)nn2)cc1	38.2*	67.2*	1.8%	-1.2%	1.3%	-3.8%
O=C(NCC1CCN(Cc2cccc(F)c2)CC1)c1cc2ccc3cccnc3c2[nH]1	.	.	.	.	-7.8%	.
Cc1ccc(C(=O)COC(=O)c2cc(=O)[nH]c3ccccc23)cc1C	24.1*	150.2*	-0.3%	-3.6%	3.4%	-0.7%
COC(=O)CSc1nnc(C)c(=O)[nH]1	-1.2	-8.7	-2.8%	-1.3%	-14.0%	-6.1%
CN(CC(=O)Nc1ccccc1Cl)C(=O)c1ccc(COc2ccccc2)cc1	.	.	.	.	1.4%	-1.7%
Cc1ccc(Cn2ccc(-c3cnc(-c4ccccc4)s3)n2)cc1	29.6*	68.7*	-4.7%	-2.2%	-2.1%	-8.9%
O=C(NC1CCCCC1)c1cc(-c2ccco2)on1	36.4*	142.9*	0.5%	-2.7%	-2.9%	0.0%
CC(=O)Nc1sc2c(c1C#N)CCC(C)C2 (stereo unspecified)	17.4	37.8*	6.4%	-0.2%	-0.5%	-13.7%
Cc1ccc(C(=O)COC(=O)c2ccc(Br)o2)cc1C	40.3*	62.7*	-4.2%	3.6%	3.4%	?
CN(CC(=O)NCCCc1ccccc1)S(=O)(=O)c1ccc(Br)cc1	-5.4	-14.0	-5.2%	0.0%	-6.0%	0.5%
O=C(Nc1ccccc1C(=O)NCCCN1CCOCC1)c1ccc(F)cc1F	15.2	1.4	.	-5.5%	-6.8%	-16.3%
Cc1cccc(NC(=S)NN(Cc2ccccc2)c2ccccc2)c1C	2.9	11.8	4.9%	-1.5%	1.2%	2.9%
COC(=O)c1ccc(Nc2nc(-c3ccc(C)cc3)nc3ccccc23)cc1	.	.	.	.	5.9%	.
O=C(CNc1ccc(Br)cc1)c1ccc(O)cc1	38.7*	92.8*	0.8%	-1.8%	2.8%	-25.1%
O=C(O)c1cc(-c2c[nH]c3ccccc23)nc2cc3ccccc3cc12	36.3*	66.9*	-19.6%	4.9%	.	.
O=[N+]([O-])c1ccc(NCc2ccccc2)nc1	54.6*	56.5*	-2.9%	0.6%	-9.7%	-25.7%
SMILES	CHX counter	Shiga inhibitor	FBPA Giardia inh	LmPK inhibitor	TbPYK inhibitor	RE007 growth inh
Cc1ccc(N2CCn3c2nc2c3c(=O)n(CCCc3ccccc3)c(=O)n2C)cc1C	.	.	.	.	-1.9%	.
CCOc1ccc(N2CC(NC(=O)c3ccc(S(=O)(=O)N4CCOCC4)cc3)CC2=O)cc1 (stereo unspecified)	.	.	.	.	14.4%	.
O=C(Nc1cc(SCCO)cc([N+](=O)[O-])c1)c1ccc(Br)o1	-3.2	6.2	-10.0%	0.2%	-4.8%	3.3%
Cc1ccc2c(CC(=O)N(Cc3ccc(Cl)cc3)Cc3ccco3)coc2c1	.	.	.	.	1.9%	.
COC(=O)c1ccc(C(=O)Nc2ccc3c(c2)C(=O)NC3=O)cc1	2.6	-10.1	2.8%	0.7%	-10.6%	5.8%
COc1ccc([C@]23Cc4cc(OC)c(OC)cc4C(O2)C2=C(CC4(CCCCC4)OC2=O)O3)cc1	5.3	i	8.1%[12.9 µM]	-7.7%[11.5 µM]	.	.
Cc1cccc(N(C(=O)Nc2ccc(Cl)cc2)C2=NCC(C)S2)n1 (stereo unspecified)	19.6*	27.7	0.8%	0.0%	-3.2%	-11.6%
COc1cc(C(=O)COC(=O)c2ccco2)cc(OC)c1OC	.	.	.	.	2.6%	?
CCn1ncc(Br)c1C(=O)Nc1ccc2c(c1)OCCO2	69.9*	98.7*	1.7%	-16.2%	5.1%	-24.4%
COc1cc(Cl)c(C)cc1NC(=O)CC(c1ccc(F)cc1)N1Cc2ccccc2C1=O (stereo unspecified)	.	.	.	.	-3.9%	.
COc1ccc(-c2nc(C(=O)O)cs2)cc1OC	-2.6	20.1	-11.2%	0.0%	4.1%	3.7%
COC(=O)C1=C(O)/C(=C/c2cccc(OC)c2O)N=C1C	29.2*	46.9*	-12.3%	25.1µM*	-24.0%	-3.7%
COc1ccc(S(=O)(=O)Nc2ccc3c(c2)OCO3)cc1C	-2.4	-4.0	6.2%	2.7%	-2.8%	-12.9%
O=C(CCn1nnc(-c2cccs2)n1)NCc1ccccc1Cl	-3.6	-10.3	4.6%	-2.5%	1.4%	7.6%
O=C(Nc1ccc(-c2nnn(CC(=O)N3CCN(C(=O)c4ccco4)CC3)n2)cc1)c1ccccc1F	50.7*	83.6*	2.9%	3.6%	.	.
COc1ccc(/C=C/C(=O)Nc2cccnc2Cl)cc1	42.0*	60.4*	-1.9%	-3.2%	-1.1%	-18.7%
Cc1cc(C)cc(NC(=O)Nc2ccccc2N2CCCCC2)c1	1.5	13.4	-1.4%	2.5%	-1.2%	-2.1%
COc1ccccc1/C=C/C(=O)Nc1ccc(N2CCOCC2)cc1	4.5	25.2	0.3%	-0.1%	0.9%	-5.6%
COC(=O)c1ccccc1S(=O)(=O)NNC(=O)Nc1ccccc1	13.0	32.5	-3.8%	-0.9%	-6.6%	-10.4%
CCOc1ccc(CCNC(=O)Cn2ncn3c(cc4ccccc43)c2=O)cc1OCC	.	.	.	.	-6.4%	.
CC(C)Cc1ccc(C(C)C(N)=NCCc2ccccc2)cc1 (stereo unspecified)	7.0	-7.8	20.8%	0.2%	7.7%	-20.9%
c1ccc(COc2ccc(OCCOCCn3cncn3)cc2)cc1	56.9*	79.5*	0.7%	-13.7%	-4.0%	0.6%
O=C(NC1=NCCS1)c1ccc(Cl)c(S(=O)(=O)N2CCc3ccccc32)c1	-2.3	10.9	-7.3%	6.6%	0.2%	-0.5%
Cc1ccc(/C=N/NC(=O)c2nn(C)cc2Cl)cc1	34.0*	46.5*	-1.0%	?	-2.2%	-10.4%
Cc1ccccc1OCc1nc2c3cnn(-c4ccccc4Br)c3ncn2n1	.	.	.	.	-5.6%	.
CC(=O)Nc1ccc(Nc2ccc([N+](=O)[O-])cn2)cc1	6.2	37.1	1.8%	-0.8%	-1.6%	-22.2%
